HT1080 IDH1KD tx – qHTS for induction of synthetic lethality in tumor cells producing 2HG: qHTS for the HT-1080-IDH1KD cell line. HT-1080 IDH1 knockdown viability, ATP luminescence, 48 h. Potency, µM (series often up to 46.1 µM), without a hit: top-dose activity, negative = toxicity, most hits filed as cytotoxic. 360,000 compounds, 2% hits;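 note: 0% = DMSO wells and -100% = cell-free medium wells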
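Assay cells: HT-1080 with IDH1 knockdown, 750 per well, RPMI/5% FBS. Exposure: 48 h at 37 °C following 2 h pre-incubation. Read: CellTiter-Glo luminescence; fitted concentration-response, curve class assigned.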
KB-3-1 cytotox – qHTS assay for MDR1-selective chemotherapeutics: Primary screen using the parental adenocarcinoma cell KB-3-1 | Potency, µM (doses to about 46.1 µM), actives largely listed as cytotoxic | KB-3-1 viability, CellTiter-Glo ATP luminescence, 72 h | AID 1347075, 2019 | 400,000 compounds, 1.4% hits; note: nearly all actives have a fitted effect of over 60% in size
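Multi-concentration cytotoxicity screen in KB-3-1 cells grown in DMEM lacking phenol red with 10% FBS. After 72 h at 37 °C with compound, ATP-dependent luminescence was recorded.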
HT1080NT lethal – qHTS for induction of synthetic lethality in tumor cells producing 2HG: qHTS for the HT-1080-NT fibrosarcoma cell line | 360,000 compounds, 1.6% hits | AID 686970, 2013 | Potency, µM (titrated, usually from 46.1 µM), for the others: at the highest dose activity, negative = less viability, most hits filed as cytotoxic | HT-1080-NT fibrosarcoma viability, CellTiter-Glo ATP luminescence, 48 h;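 note: NT is the 2HG producing partner of a matched IDH1 knockdown line; 0% = DMSO-treated cells and -100% = media-only wells without cells; nearly all actives have a fitted effect of over 55% in size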
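HT-1080-NT; 750 cells/well; 5% FBS RPMI; 48 h compound, 37 degrees C; CellTiter-Glo luminescence; curve fitting and curve-class assignment.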
KB-V1 MDR tox – qHTS assay for MDR1-selective chemotherapeutics: Primary screen using the drug-selected MDR subline cells KB-V1. 400,000 compounds, 3.4% hits. AID 1347076, 2019. KB-V1 MDR cells viability, CellTiter-Glo, 72 h. Potency, µM (doses to about 46.1 µM), most hits filed as cytotoxic; note: nearly all actives have a fitted effect of over 60% in size
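KB-V1 cells (P-gp-expressing MDR subline of KB-3-1) in phenol-red-free DMEM with 10% FBS were exposed to library compounds over a concentration series for 72 h at 37 degrees C. Viability read by CellTiter-Glo luminescence; concentration-effect curves fitted after normalization.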
TDP1 cell CPT – qHTS for Inhibitors of human tyrosyl-DNA phosphodiesterase 1 (TDP1): qHTS in cells in presence of CPT; chicken DT40 Tdp1-/-;hTDP1 cells + 20 nM CPT, ATP luminescence, 48 h; Potency, µM (doses to about 46.2 µM), for inactives: at the highest dose activity change, negative = growth inhibition, most hits filed as inhibitors; 420,000 compounds, 12% hits; note: nearly all actives have a fitted effect of over 55% in size
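Chicken DT40 Tdp1-/- cells complemented with human TDP1, 400 cells/well, exposed to compounds plus 20 nM camptothecin for at least 48 h at 37 C; viability read as ATP content by CellTiter-Glo luminescence.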
DT40 TDP1 no CPT – qHTS for Inhibitors of human tyrosyl-DNA phosphodiesterase 1 (TDP1): qHTS in cells in absence of CPT | 420,000 compounds, 15% hits | Potency, µM (top dose mostly 46.2 µM), without a hit: at the top dose activity change, negative = growth inhibition, hits mostly inhibitors | DT40 Tdp1-/- hTDP1 cells, no CPT, ATP luminescence, 48 h | AID 686978, 2013; note: nearly all actives have a fitted effect of over 55% in size
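Seeded 400 DT40-hTDP1 cells/well (vehicle DMSO, no 20 nM CPT); pinned compounds; ≥48 hr at 37 °C; CellTiter-Glo luminescence as viability measure.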
* marks the source's active call; other numbers are inactive results; i = inactive; ? = inconclusive; · = not tested or not shown; [ ] = dose if it differs, or a comment. Shown are actives, neighbours in structure and some others; about 19% of the full set was active somewhere. Calls come from the whole dose curve; as a rule, active = well fitted curve in the direction sought with a large enough effect; inconclusive = small, poorly fitted or top-dose-only effect, or another doubt; inactive = no such curve, though single readings can be large; an effect the other way counts as inactive or inconclusive. Unless noted, % is set by controls: 0 for no effect and ±100 for the full control effect; potency is the fitted concentration of half-maximal effect.

SMILES	HT1080 IDH1KD tx	KB-3-1 cytotox	HT1080NT lethal	KB-V1 MDR tox	TDP1 cell CPT	DT40 TDP1 no CPT
N#Cc1ccccc1OCCCN1CCC(Cc2ccccc2)CC1	?	i	-26%	i	?	16µM*
CC(C)c1cnc2c(c1SCC(=O)O)c(=O)n(C)c(=O)n2C	·	·	·	·	1%	6%
CCOC(=O)C1=C(COC(=O)C2CC(=O)N(CCc3ccccc3)C2)NC(=O)NC1C (stereo not drawn)	0%	i	12%	i	25%	3%
CC(O)(c1ccc(F)c(F)c1)c1nc(-c2csc3ccccc23)cs1 (stereo not drawn)	?	i	?	i	?	?
COc1cc(/C=N/NC(=O)c2cc(-c3cccc(Br)c3)nc3ccccc23)cc(OC)c1O	12µM*	?	?	?	21µM*	?
CCOC(=O)CNC(=O)c1ccc(C)cc1	13%	i	18%	i	-7%	-12%
N#Cc1ccc(OCC(O)CN2CCN(c3ncc(C(F)(F)F)cc3Cl)CC2)cc1 (stereo not drawn)	?	15µM*	?	7.3µM*	?	15µM*
CCn1c(CN2CCC(C)CC2)nc2cc(S(=O)(=O)N3CCCCC3)ccc21	0%	i	1%	?	?	13µM*
COc1ccc(NC(=O)C2CCCN(c3c4c(nc5ncnn35)CCC4)C2)cc1 (stereo not drawn)	-22%	i	5%[9.24 µM]	i	15µM*	23µM*
CCC(=O)Nc1ccc2oc(-c3cccc(C)c3)nc2c1	?	i	-6%	?	7.3µM*	5.8µM*
COc1cc(NC(=O)CCS(=O)(=O)c2nc(-c3ccc4c(c3)OCO4)cc(C(F)(F)F)n2)cc(OC)c1OC	·	i	·	i	?	16µM*
Cc1c(C(=O)NCC(c2ccc(Cl)cc2)N2CCOCC2)oc2ccccc12 (stereo not drawn)	·	i	·	i	16µM*	23µM*
N#Cc1nc(-c2ccccc2Cl)oc1N1CCCCC1	-1%	i	-2%	i	?	9.2µM*
COCCCn1c(=O)c2sccc2n2c(CCCC(=O)Nc3ccc(F)c(F)c3)nnc12	·	i	·	i	?	?
CCCCNS(=O)(=O)c1ccc2nc(-c3cccnc3)cc(C(=O)NCCCOC(C)C)c2c1	·	i	·	i	-29%	?
CCCn1c(NCc2ccco2)nc2ccccc21	-22%	i	1%	21µM*	10%	0%
O=C(CSCCc1ccccn1)Nc1ccc(Br)cn1	6%	i	5%	21µM*	-5%	-2%
COc1ccc(-c2nnc(Sc3nc4ccccc4o3)c3ccccc23)cc1	?	i	?	?	?	20µM*
C(=C\c1ccccc1)/CN1CCN(C(CCc2ccccc2)c2nnnn2C2CCCC2)CC1 (stereo not drawn)	?	?	?	i	18µM*	?
Cc1ccccc1-c1nc(S(=O)(=O)c2ccc(Br)cc2)c(NCc2cccnc2)o1	?	i	-1%[9.24 µM]	i	-7%	-25%
O=C(O)CCCC(=O)Nc1ccc(OCc2nc3ccccc3s2)cc1	-7%	i	-4%	i	10%	?
O=C(/C=C/NNC(=O)c1ccccc1)c1ccc([N+](=O)[O-])cc1	?	i	?	?	6.5µM*	9.2µM*
CCN1CCSc2ccc(C(=O)NCc3ccc(OC)cc3)cc21	·	·	·	·	-65%	?
CCOC(=O)CN(C(=O)COc1nc(-c2ccccc2)cc(C)c1C#N)c1ccccc1	13%	?	9%	i	-68%	?
O=C(NNc1nc(-c2ccccc2)cs1)c1ccccc1	-27%	?	-11%	16µM*	?	21µM*
SMILES	HT1080 IDH1KD tx	KB-3-1 cytotox	HT1080NT lethal	KB-V1 MDR tox	TDP1 cell CPT	DT40 TDP1 no CPT
COc1c(O)cc2c(-c3ccccc3)cc(=O)oc2c1OC	·	·	·	·	-3%	-13%
Cc1cn([C@H]2C[C@H](O)[C@@H](CCC(=O)NCC3CCCO3)O2)c(=O)[nH]c1=O (stereo partly drawn)	19%	i	2%	i	-8%	-9%
CC1=C(C(=O)N2CCCCCC2)CC(CC(=O)NC(c2ccccc2)c2ccccc2)C(=O)N1Cc1ccccc1 (stereo not drawn)	2%	i	1%	?	?	?
CC(C)Oc1ccc(CNC(=O)C2CCN(C(=O)N3CC(C)Oc4ccccc43)CC2)cc1 (stereo not drawn)	·	i	·	i	?	?
O=C(CSC1=Nc2ccccc2C2CC=NN12)Nc1ccc2c(c1)OCO2 (stereo not drawn)	?	i	?	i	7.3µM*	23µM*
CCC(C)NC(=O)CCSc1nc(-c2ccc3c(c2)OCO3)cc(C(F)(F)F)n1 (stereo not drawn)	·	i	·	i	?	?
COCc1c(C(=O)NC2CCCC2)cnn1-c1nccc(-c2ccco2)n1	·	·	·	·	4%	-16%
CCOC(=O)C1CCN(C(=O)c2ccccc2NC(=O)c2ccc(Cl)cc2)CC1	-2%	i	4%	i	?	23µM*
CC1=NN(c2ccc(C(F)(F)F)cn2)C(=O)C1	?	?	-30%	i	23µM*	?
COc1cccc(CN2CCC(C(=O)Nc3ccc(-c4cccc(C)c4)cc3)CC2)c1O	?	i	?	?	16µM*	16µM*
COc1cc2nc(NC(=O)c3ccc(S(=O)(=O)N4CCCC4)cc3)sc2cc1OC	·	i	·	i	-13%	-15%
COc1cc(N)c2ncccc2c1Cl	3%	i	4%	?	?	-18%
O=C1C(Cl)=C(N2CCCCCC2)C(=O)N1c1ccccc1Cl	7%	i	11%	i	-6%	11%
O=C(CN1CCCCCC1)Nc1ccc(Br)cc1	-7%	i	1%	?	2%	-18%
COc1cccc(-c2nn(C)c3sc(C(=O)N4CCN(c5cccc(C)c5)C(C)C4)cc23)c1 (stereo not drawn)	·	i	·	i	21µM*	23µM*
Cc1ccccc1OCc1ccc(-c2nc(C#N)c(N3CCC(C(N)=O)CC3)o2)o1	·	i	·	i	?	?
Cc1nccn1CC(=O)N/N=C/c1cccs1	0%	i	-3%	i	7%	0%

Compound activity deposited in PubChem by National Center for Advancing Translational Sciences (NCATS).
